According to PubChem BioAssay (NCATS):
Unmarked numbers belong to inactive results. Records with an inconclusive call do not appear. Entries that show only a call come without a potency. Activity calls are given as the source filed them. Unless noted, calls come from the whole dose curve; as a rule, active = well fitted curve in either direction with a large enough effect (not every such curve was filed as active); inconclusive = small, poorly fitted or top-dose-only effect, or another doubt; inactive = flat fitted curve, though single readings scatter.

What was measured:
[1] = Stat Signaling Pathway (AID 446);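 note: ME-180 cervical cancer cells given 40 pM IL-6 alongside compound; SIE-controlled beta-lactamase reporter measured as 460/530 nm FRET emission ratio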
Outline: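 Compound effects on IL-6-induced STAT reporter activity were measured in ME-180 cells. After overnight culture, cells were co-treated with 40 pM IL-6 for 5 hrs before beta-lactamase substrate loading at room temperature.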

[2] = target: Glucocorticoid receptor (Homo sapiens) (UniProt P04150); experiment: GR-GFP Redistribution (AID 450;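 active = compounds whose dose series gives a full or clear partial fitted curve of increased nuclear translocation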; note: potency is the fitted concentration of half-maximal effect); conditions: U2OS GR-GFP nuclear translocation, laser cytometry, 2 h
Sequence of Glucocorticoid receptor (Homo sapiens) (P04150 whole entry, looked up): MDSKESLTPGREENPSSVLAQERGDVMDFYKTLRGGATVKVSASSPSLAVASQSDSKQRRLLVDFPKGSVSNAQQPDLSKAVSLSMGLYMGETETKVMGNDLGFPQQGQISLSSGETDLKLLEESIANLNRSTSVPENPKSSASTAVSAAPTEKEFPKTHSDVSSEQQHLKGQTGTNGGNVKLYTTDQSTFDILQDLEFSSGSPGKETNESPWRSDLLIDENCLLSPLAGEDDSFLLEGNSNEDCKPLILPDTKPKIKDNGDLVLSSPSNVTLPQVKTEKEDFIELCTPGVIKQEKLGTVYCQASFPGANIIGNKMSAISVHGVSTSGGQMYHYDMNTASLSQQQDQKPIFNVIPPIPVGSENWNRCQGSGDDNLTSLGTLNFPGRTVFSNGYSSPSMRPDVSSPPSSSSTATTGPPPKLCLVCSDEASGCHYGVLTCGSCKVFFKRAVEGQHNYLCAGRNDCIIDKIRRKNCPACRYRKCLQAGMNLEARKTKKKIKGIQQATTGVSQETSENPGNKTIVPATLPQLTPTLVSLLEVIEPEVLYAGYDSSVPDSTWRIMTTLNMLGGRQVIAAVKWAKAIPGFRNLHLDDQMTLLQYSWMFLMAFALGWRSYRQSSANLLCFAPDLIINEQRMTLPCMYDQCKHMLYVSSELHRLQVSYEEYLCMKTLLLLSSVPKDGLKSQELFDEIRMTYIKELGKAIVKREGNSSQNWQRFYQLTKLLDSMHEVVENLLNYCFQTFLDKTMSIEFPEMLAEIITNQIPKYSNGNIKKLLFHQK

[3] = target: Luciferin 4-monooxygenase (Photinus pyralis) (UniProt P08659); experiment: Biochemical firefly luciferase enzyme assay for NPC (AID 624030; active = well fitted inhibition curve with a large enough effect;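 note: purified P. pyralis luciferase at 10 nM with luciferin and ATP substrate; series mostly up to about 59 µM; nearly all actives have a fitted effect of over 70% in size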)
Sequence of Luciferin 4-monooxygenase (Photinus pyralis) (P08659 whole entry, looked up): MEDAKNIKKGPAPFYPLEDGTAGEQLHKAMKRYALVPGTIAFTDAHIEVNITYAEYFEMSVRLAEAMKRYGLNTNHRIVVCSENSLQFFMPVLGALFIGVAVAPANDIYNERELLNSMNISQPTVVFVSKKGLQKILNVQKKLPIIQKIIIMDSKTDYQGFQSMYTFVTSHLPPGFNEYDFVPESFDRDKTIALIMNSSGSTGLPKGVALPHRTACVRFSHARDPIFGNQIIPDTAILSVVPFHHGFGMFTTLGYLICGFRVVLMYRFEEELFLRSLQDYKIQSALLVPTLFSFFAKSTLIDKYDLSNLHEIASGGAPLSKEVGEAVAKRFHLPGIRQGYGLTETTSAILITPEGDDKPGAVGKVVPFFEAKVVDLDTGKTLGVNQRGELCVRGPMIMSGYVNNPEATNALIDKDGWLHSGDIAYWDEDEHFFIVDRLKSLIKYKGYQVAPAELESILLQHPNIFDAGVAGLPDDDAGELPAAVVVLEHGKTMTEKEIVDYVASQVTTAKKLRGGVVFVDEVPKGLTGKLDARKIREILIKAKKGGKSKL
Outline: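 Purified P. pyralis luciferase at 10 nM in 50 mM Tris Acetate (final), luminescence read within 5 minutes of enzyme addition to compounds. Activity normalised to PTC124 versus DMSO; concentration-response curves classed by r2, magnitude and activity.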

C[C@@H]1C[C@H]2[C@@H]3C[C@H](F)C4=CC(=O)C=C[C@]4(C)[C@@]3(F)[C@@H](O)C[C@]2(C)[C@@]1(O)C(=O)COC(=O)C(C)(C)C
outcome [1]: inactive | Potency [2]: 1.24 nM (active) | Potency [3]: inactive
